Unmarked numbers belong to inactive results. Where a call stands in place of a potency, no number is given. The source made the active and inactive calls. Unless noted, calls follow the shape of the dose curve; as a rule, active = well fitted activation curve with a large enough effect in the repeat runs; inconclusive = weak or mixed curves; inactive = flat fitted curve, though single readings scatter.
Each compound was assayed against Gonadotropin-releasing hormone receptor (Homo sapiens) (UniProt P30968) (assay: Human gonadotropin-releasing hormone receptor (GnRHR) small molecule agonists, calcium flux assay in GnRHR-HEK293 cells (AID 1920063; calls by dose curve; also: nearly all actives have a fitted effect of over 35% in size)). Settings: calcium flux fluorescence, agonist mode; series mostly up to 57.6 µM.
Procedure, shortened: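 Intracellular calcium rise is the read-out: engineered human GnRHR HEK293 cells, dye-loaded, are exposed to DMSO-dissolved compounds and fluorescence at Ex/Em 480/540 is tracked for 3 min.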

Chain of Gonadotropin-releasing hormone receptor (Homo sapiens) (P30968 whole entry, looked up): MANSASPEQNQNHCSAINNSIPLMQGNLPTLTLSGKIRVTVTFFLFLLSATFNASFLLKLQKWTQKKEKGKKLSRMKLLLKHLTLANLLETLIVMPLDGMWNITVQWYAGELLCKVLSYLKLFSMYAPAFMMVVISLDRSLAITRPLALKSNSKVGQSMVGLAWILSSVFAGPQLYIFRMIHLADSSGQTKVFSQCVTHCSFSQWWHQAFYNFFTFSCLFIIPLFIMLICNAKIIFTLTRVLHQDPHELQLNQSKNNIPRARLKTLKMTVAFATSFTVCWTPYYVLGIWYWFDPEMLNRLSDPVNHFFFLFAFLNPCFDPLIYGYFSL

Structure (SMILES) | activity change | Potency
Nc1c(NC/C=C\COc2cc(CN3CCCCC3)ccn2)c(=O)c1=O | -0.254% [at 11.8 µM, stronger effect = higher value] | 
O=S(=O)(O)c1ccc2cc(O)c(S(=O)(=O)O)cc2c1 |  | inactive
COCCOCCOCCOCCOC |  | inactive
COCCOCCOCCOCCOCCO |  | inactive
CCCO |  | inactive
O=[N+]([O-])c1ccc(Oc2ccc([N+](=O)[O-])cc2)cc1 |  | inactive
CC[N+](C)(C)c1cccc(O)c1 |  | inactive
CCCCCCCN |  | inactive
CS(C)(=O)=O |  | inactive
O=c1[nH]c(=O)c2cn[nH]c2[nH]1 |  | inactive
CCC(COC(=O)CCS)(COC(=O)CCS)COC(=O)CCS |  | inactive
CC(C)N=C(N)/N=C(\N)Nc1ccc(Cl)cc1 |  | inactive
CC(C)(C)c1ccc(O)c(C(C)(C)C)c1 |  | inactive
CCCCCCCC(=O)N(C)C |  | inactive
CCCCC(C)C(=O)O (stereo not drawn) |  | inactive
CCO[Si](CCCN=C=O)(OCC)OCC |  | inactive
CCCCCCCCO[C@@H]1O[C@H](CO)[C@@H](O)[C@H](O)[C@H]1O |  | inactive
Cc1ccc(N=Nc2c(O)ccc3ccccc23)c(C)c1 |  | inactive
CCCOCCO |  | inactive
COc1ccc(N=[N+]([O-])c2ccc(OC)cc2)cc1 |  | inactive

Structure (SMILES) | activity change | Potency
Cc1cc(N)n(-c2ccccc2)n1 |  | inactive
O=C1OC(=O)c2ccccc21 |  | inactive
OC[C@H]1O[C@H](O[C@H]2O[C@H](CO)[C@@H](O)[C@H](O)[C@H]2O)[C@H](O)[C@@H](O)[C@@H]1O |  | inactive
CCSC(=O)N(CC)CC |  | inactive
CCCCC(=O)N(C)C |  | inactive
CC(=O)NC(Cc1ccccc1)C(=O)O (stereo not drawn) |  | inactive
C=C(C)C(=O)NCCC[N+](C)(C)C |  | inactive
CCCC(C)CCC(C)=O (stereo not drawn) |  | inactive
C/C=C/C(=O)C1=C(C)C=CCC1(C)C |  | inactive
NS(=O)(=O)c1ccccc1OC(F)(F)F |  | inactive
CC(=O)Oc1ccccc1C(=O)Nc1ncc([N+](=O)[O-])s1 |  | inactive
C1CN(CCOCCN2CCOCC2)CCO1 |  | inactive
CC(=O)CC/C=C(\C)CC/C=C(\C)CC/C=C(\C)CCC=C(C)C |  | inactive
C=CCOCC(O)CO (stereo not drawn) |  | inactive
CC(CCC(=O)O)C(=O)O (stereo not drawn) |  | inactive
CCOC(C)(C)C |  | inactive
O=Cc1cccc([N+](=O)[O-])c1 |  | inactive
CC(C)CC(O)Cc1ccccc1 (stereo not drawn) |  | inactive
CC(=O)OCCN(CCOC(C)=O)c1ccc(N=Nc2ccc([N+](=O)[O-])cc2C#N)cc1 |  | inactive

What follows are compounds tested against KiSS-1 receptor (Homo sapiens) (UniProt Q969F8) (assay: Human kisspeptin (KISS1R) small molecule agonists, calcium flux assay in KISS1R-HEK293 cells (AID 1920064)). Settings: KISS1R-HEK293, calcium flux fluorescence, agonist; series mostly up to 76.8 µM.
Procedure, shortened: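 Concentration-response testing used 15 concentrations in triplicate on human KISS1R-expressing HEK293 cells. Calcium-dependent fluorescence (Ex/Em 480/540) was followed kinetically for 3 min after compound transfer.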

Chain of KiSS-1 receptor (Homo sapiens) (Q969F8 whole entry, looked up): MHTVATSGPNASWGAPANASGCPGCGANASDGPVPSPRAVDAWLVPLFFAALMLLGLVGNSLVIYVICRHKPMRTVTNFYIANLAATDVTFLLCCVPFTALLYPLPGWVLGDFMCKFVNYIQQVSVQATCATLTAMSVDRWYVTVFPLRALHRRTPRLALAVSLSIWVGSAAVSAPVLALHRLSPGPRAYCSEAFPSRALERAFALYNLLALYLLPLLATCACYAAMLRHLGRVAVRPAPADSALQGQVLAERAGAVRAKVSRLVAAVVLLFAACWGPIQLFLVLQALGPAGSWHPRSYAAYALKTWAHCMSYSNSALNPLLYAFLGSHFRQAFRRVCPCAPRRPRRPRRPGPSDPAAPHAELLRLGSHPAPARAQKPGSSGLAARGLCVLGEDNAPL

Structure (SMILES) | activation | Potency
Nc1c(NC/C=C\COc2cc(CN3CCCCC3)ccn2)c(=O)c1=O | 1.38% [at 15.8 µM] | 
O=S(=O)(O)c1ccc2cc(O)c(S(=O)(=O)O)cc2c1 |  | inactive
COCCOCCOCCOCCOC |  | inactive
COCCOCCOCCOCCOCCO |  | inactive
CCCO |  | inactive
O=[N+]([O-])c1ccc(Oc2ccc([N+](=O)[O-])cc2)cc1 |  | inactive
CC[N+](C)(C)c1cccc(O)c1 |  | inactive
CCCCCCCN |  | inactive
CS(C)(=O)=O |  | inactive
O=c1[nH]c(=O)c2cn[nH]c2[nH]1 |  | inactive
CCC(COC(=O)CCS)(COC(=O)CCS)COC(=O)CCS |  | inactive
CC(C)N=C(N)/N=C(\N)Nc1ccc(Cl)cc1 |  | inactive
CC(C)(C)c1ccc(O)c(C(C)(C)C)c1 |  | inactive
CCCCCCCC(=O)N(C)C |  | inactive
CCCCC(C)C(=O)O (stereo not drawn) |  | inactive
CCO[Si](CCCN=C=O)(OCC)OCC |  | inactive
CCCCCCCCO[C@@H]1O[C@H](CO)[C@@H](O)[C@H](O)[C@H]1O |  | inactive
Cc1ccc(N=Nc2c(O)ccc3ccccc23)c(C)c1 |  | inactive
CCCOCCO |  | inactive
COc1ccc(N=[N+]([O-])c2ccc(OC)cc2)cc1 |  | inactive

Structure (SMILES) | activation | Potency
Cc1cc(N)n(-c2ccccc2)n1 |  | inactive
O=C1OC(=O)c2ccccc21 |  | inactive
OC[C@H]1O[C@H](O[C@H]2O[C@H](CO)[C@@H](O)[C@H](O)[C@H]2O)[C@H](O)[C@@H](O)[C@@H]1O |  | inactive
CCSC(=O)N(CC)CC |  | inactive
CCCCC(=O)N(C)C |  | inactive
CC(=O)NC(Cc1ccccc1)C(=O)O (stereo not drawn) |  | inactive
C=C(C)C(=O)NCCC[N+](C)(C)C |  | inactive
CCCC(C)CCC(C)=O (stereo not drawn) |  | inactive
C/C=C/C(=O)C1=C(C)C=CCC1(C)C |  | inactive
NS(=O)(=O)c1ccccc1OC(F)(F)F |  | inactive
CC(=O)Oc1ccccc1C(=O)Nc1ncc([N+](=O)[O-])s1 |  | inactive
C1CN(CCOCCN2CCOCC2)CCO1 |  | inactive
CC(=O)CC/C=C(\C)CC/C=C(\C)CC/C=C(\C)CCC=C(C)C |  | inactive
C=CCOCC(O)CO (stereo not drawn) |  | inactive
CC(CCC(=O)O)C(=O)O (stereo not drawn) |  | inactive
CCOC(C)(C)C |  | inactive
O=Cc1cccc([N+](=O)[O-])c1 |  | inactive
CC(C)CC(O)Cc1ccccc1 (stereo not drawn) |  | inactive
CC(=O)OCCN(CCOC(C)=O)c1ccc(N=Nc2ccc([N+](=O)[O-])cc2C#N)cc1 |  | inactive
